# Compound activity as filed in PubChem.
# DT40 TDP1 CPT – qHTS for Inhibitors of human tyrosyl-DNA phosphodiesterase 1 (TDP1): qHTS in cells in presence of CPT | chicken DT40 Tdp1-/-;hTDP1 cells + 20 nM CPT, ATP luminescence, 48 h | Potency, µM (titrated, usually from 46.2 µM), without a hit: top-dose activity change, negative = growth inhibition, actives largely listed as inhibitors | hit rate 12% among 420,000 | AID 686979, 2013; note: potency is the fitted concentration of half-maximal effect; % is set by controls: 0 for no effect and ±100 for the full control effect; nearly all actives have a fitted effect of over 55% in size
#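 Chicken DT40 Tdp1-/- cells complemented with human TDP1, 400 cells/well, exposed to compounds plus 20 nM camptothecin for at least 48 h at 37 C; viability read as ATP content by CellTiter-Glo luminescence.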
# IL1B secr inh – qHTS for Inhibitors of Inflammasome Signaling: IL-1-beta AlphaLISA Primary Screen. THP-1 LPS/ATP IL-1B secretion, AlphaLISA, 16 h; hits give low values. activity change, % at 57.5 µM. hit rate 4.7% among 360,000. AID 743279, 2014; in the data active = activity change below about -50%; inconclusive = mostly about -30% to -49%; note: % is set by controls: 0 for no effect and ±100 for the full control effect
#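 Secreted IL-1B measured by AlphaLISA bead assay after 16 h compound exposure of THP-1 cells; compounds (final up to 57.5 uM) added 1 h before LPS (250 ng/mL) and ATP (1.25 mM) stimulation; lower signal means less secretion.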
# ClpP mod – qHTS Assay for Activators of ClpP; ATP-dependent Clp protease proteolytic subunit (Bacillus subtilis (strain 168)), P80244; purified B. subtilis ClpP, FRET peptide cleavage, 20 min; Potency, µM (highest dose often 57.5 µM), without a hit: at the highest dose activity change, negative = active; hit rate 1.9% among 340,000; active = well fitted falling curve with a large enough effect; inconclusive = small, poorly fitted or top-dose-only effect; inactive = no such curve, though single readings can be large or run the other way; note: potency is the fitted concentration of half-maximal effect; the source files actives as falling curves though it sought activators and does not explain the sign; nearly all actives have a fitted effect of over 65% in size
#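 ClpP 10 microg/mL final, pH 8 Tris/KCl buffer with BSA, glycerol, Tween-20; compound pinned in; FRET-FV substrate; RT 20 min; Ex320/Em430; ΔFRET vs ADEP 5.8 microM, DMSO, no enzyme.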
# D3 antag – qHTS of D3 Dopamine Receptor Antagonist: qHTS. D(3) dopamine receptor (Homo sapiens), P35462. D3R cells, DiscoveRx beta-arrestin luminescence, antagonist mode; hits give low values. max response, negative = inhibition, %. hit rate 2.5% among 360,000; in the data active = max response below about -50%; inconclusive = no clear call, values can overlap the other calls; note: % is set by controls: 0 for no effect and ±100 for the full control effect
#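 Cells plated overnight at 1500 cells/well, then exposed to library compounds with dopamine controls for 90 minutes at 37 degrees C. DiscoveRx reagent added for 30–60 minutes at room temperature; luminescence read, quantitative HTS format.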
# DRD3 agonist – qHTS of D3 Dopamine Receptor Agonist: qHTS | max activation, % | hit rate 0.58% among 410,000 | D3R DiscoveRx beta-arrestin cells, luminescence, 90 min; in the data active = max activation above about 30%; note: 0% is about no effect
#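 Agonist-mode cell screen: cells plated at 1500/well and incubated overnight at 37 °C, then exposed to library compounds for 90 min at 37 °C. Detection reagent was added for 30–60 min at room temperature, and luminescence was read.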
# DT40 TDP1 no CPT – qHTS for Inhibitors of human tyrosyl-DNA phosphodiesterase 1 (TDP1): qHTS in cells in absence of CPT. DT40 Tdp1-/- hTDP1 cells, no CPT, ATP luminescence, 48 h. Potency, µM (titrated, usually from 46.2 µM), for the others: at the top dose activity change, negative = growth inhibition, hits mostly inhibitors. hit rate 15% among 420,000. AID 686978, 2013; note: potency is the fitted concentration of half-maximal effect; % is set by controls: 0 for no effect and ±100 for the full control effect; nearly all actives have a fitted effect of over 55% in size
#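 Compound effects on proliferation are scored in DT40 Tdp1-/-;hTDP1 cells in the absence of CPT. ATP levels (CellTiter-Glo luminescence) are recorded after a ≥48 hr, 37 °C incubation.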
# The depositor's hits bear a star; ? = inconclusive; · = no result shown; [ ] = remark or other dose. Sampled rows, rich in hits. Any-hit rate of the full collection: about 21%. Unless noted, calls come from the whole dose curve; as a rule, active = well fitted inhibition curve with a large enough effect; inconclusive = small, poorly fitted or top-dose-only effect; inactive = flat fitted curve, though single readings scatter.
SMILES,DT40 TDP1 CPT,IL1B secr inh,ClpP mod,D3 antag,DRD3 agonist,DT40 TDP1 no CPT
COC(=O)C1=C(c2ccc(-c3ccccc3)c(F)c2)C[C@@H]2CC[C@H]1N2C(=O)NCCCOC(C)C,15µM*,-10,1%,-14,-9,13µM*
CC1(C)S[C@H]2[C@@H](N)C(=O)N2[C@H]1C(=O)O,0%,·,·,·,·,-14%
Cc1cccc(NC(=O)Cn2cc(C(=O)c3ccccc3)c3ccccc32)c1C,?,·,0%,·,-15,?
CCN(CC)c1ccc(/C=C/[N+](=O)[O-])cc1,?,-18,2%,-14,-2,16µM*
COc1ccc(C2SCC(=O)Nc3c2c(C)nn3-c2ccccc2)cc1 (stereo unspecified),-24%,6,0%,-6,0,?
COC(=O)[C@H]1[C@@H](OC(=O)c2ccccc2)C[C@@H]2CC[C@H]1N2C,?,·,·,·,-11,-10%[92.5 µM]
COc1ccc(-n2c(/C=C\c3ccccc3F)nc3ccccc3c2=O)cc1OC,23µM*,·,1%,·,6,16µM*
CCCCn1c(N)c(C(=O)OCCOC)c2nc3ccccc3nc21,3%,·,·,-9,7,-26%
NCC(=O)c1ccc2ccccc2c1,-6%,·,4%,·,·,-15%
Cc1ccc(-c2nc3ncccc3o2)cc1NC(=O)c1cccc(OCC(C)C)c1,-28%,·,-9%,·,11,?
O=C(CCN1CC1)OCCOC(=O)CCN1CC1,5.2µM*,-3,-1%,17,2,4.6µM*
C[N+](C)(C)c1ccccc1,7%,9,1%,-5,0,-18%
CSC(=Nc1ccccc1)c1c(O)n(C)c(=O)n(C)c1=O,-12%,8,0%,-18,-11,-8%
COc1cc(CNCCc2ccc3c(c2)OCO3)cc(OC)c1OC,?,-24,·,-9,-9,?
COc1ccc(NC(=O)CSc2nc(-c3ccco3)cc(C(F)(F)F)n2)cc1OC,1.5µM*,·,2%,·,11,0.92µM*
CC[n+]1c(/C=C/C=C/c2ccc(N(C)C)cc2)sc2ccccc21,0.0092µM*,-97*,0%,-23,-15,0.052µM*
CP(=O)(Nc1ccc(Cl)cc1)c1nc2c(s1)CCCC2 (stereo unspecified),?,36,-2%,-3,3,?
CCCN1CCC(NC2CCC(O)CC2)CC1 (stereo unspecified),5%,1,0%,-4,3,10%
N#CCCn1cc(C(=O)Nc2ccccc2Cl)c(-c2ccc([N+](=O)[O-])cc2)n1,-9%,-10,0%,-13,2,?
OC(Cc1ccccc1)(c1ccccc1)C1CN2CCC1CC2 (stereo unspecified),15µM*,-14,0%,-1,-4,16µM*
Nc1c(Br)cc2c3c(cccc13)-c1ccccc1-2,8.2µM*,-18,0%,-12,-2,5.2µM*
COc1ccc(N2C(=O)NC(=O)/C(=C/c3ccc([N+](=O)[O-])s3)C2=O)cc1,15µM*,0,-5%,-30,-15,6.5µM*
COC(=O)C(O)(c1c[nH]c2ccccc12)C(F)(F)F (stereo unspecified),0%,-14,-1%,-19,3,-8%
COc1ccc2nc(N3CCN(C(=O)CS(=O)(=O)c4ccc(C)cc4)CC3)sc2c1,12µM*,·,-1%,·,-1,13µM*
Cc1c(C(=O)C(=O)N2CCOCC2)c2ccccc2n1Cc1ccccc1,11%,-1,-1%,-7,-3,0%
SMILES,DT40 TDP1 CPT,IL1B secr inh,ClpP mod,D3 antag,DRD3 agonist,DT40 TDP1 no CPT
O=C(Nc1c(Cl)cccc1Cl)Oc1cccc2cccnc12,4.1µM*,128,-4%,-52*,2,4.6µM*
CC(=O)Nc1ccc([As](=O)(O)c2ccc([N+](=O)[O-])cc2)cc1,8%,27,·,6,4,1%
COc1ccc(CN2CCNCC2)cc1,-15%,37,-2%,-7,5,?
O=C1c2ccccc2-n2nnc(-c3ccccc3)c2C2c3ccccc3CCN12 (stereo unspecified),16µM*,52,-5%,0,6,7.3µM*
CN1CCCN(c2ccc([N+](=O)[O-])nc2)CC1,17%,1,·,-15,-3,0%
CCOC(=O)[C@]12Cc3cc(C)ccc3[C@H]1N(C(C)C)C(=O)c1ccccc12,10µM*,-113*,-2%,-12,-11,6.5µM*
COc1ccc(C(=O)N2CCC3(CC2)OCCO3)cc1,-22%,1,·,-5,4,2%
CC(C)Oc1ccc(C(=O)Nc2ccc3c(c2)CCCN3C(=O)c2cccs2)cc1,12µM*,·,-1%,·,2,6.5µM*
Cc1cccc(NC(=O)[C@@H](NC(=O)N2C[C@H]3C[C@@H](C2)c2cccc(=O)n2C3)C(C)C)c1,4%,14,-4%,22,11,-9%
O=P(NCc1ccccc1)(Oc1ccccc1)Oc1ccccc1,?,0,-3%,2,16,-26%
COP(=O)(OC)c1nc(-c2ccc([N+](=O)[O-])cc2)oc1N1CCCCC1,?,-11,-5%,14,1,21µM*
CCc1nn(CC(=O)N2CCN(Cc3ccc4c(c3)OCO4)CC2)c(=O)c2cc3occc3n12,?,-19,-1%,3,6,?
Cc1ccccc1CN1C(=O)C(C)N=C(c2ccccc2)c2ccccc21 (stereo unspecified),?,·,1%,·,12,18µM*
CC12CCC3C(CC=C4CC(O)CCC43C)C1CC(=CN1CCOCC1)C2=O (stereo unspecified),2%,7,·,2,0,-13%
COc1cccc(O)c1CN1CCCC(C(=O)c2ccccc2SC)C1 (stereo unspecified),16µM*,-29,-2%,-18,-33,18µM*
Cc1cccn2c(=O)c3c(nc12)N1CCC(Cc2ccccc2)CC1C1(C3)C(=O)N(C)C(=O)N(C)C1=O (stereo unspecified),18µM*,-20,-24%,?,-7,?
CC12Cc3cn[nH]c3C=C1CCC1C2CCC2(C)C1CCC2(C)O (stereo unspecified),?,-91*,·,14,-2,?
COc1ccc(CN(CCc2c[nH]c3ccccc23)Cc2ccc(OC)cc2)cc1,16µM*,-15,1%,-50*,-8,15µM*
